Results from PubChem BioAssay (Tox21).
Several values for one entry are separate records, joined by “and”; a condition that tells them apart may be missing. Identical values can stand only once. Results filed as inconclusive are left out. A call without a number means that no potency is given here. More than one record can exist for a structure, and the calls need not agree. Activity calls are given as the source filed them. Calls follow the shape of the dose curve; as a rule, active = well fitted curve in the direction sought with a large enough effect in the repeat runs; inconclusive = weak or mixed curves; inactive = no such curve, though single readings can be large; an effect the other way counts as inactive or inconclusive.

Tests used:
[1] = qHTS RealTime-Glo MT Cell Viability Assay in HEK293 cells - 16 hour (AID 1224872); also: nearly all actives have a fitted effect of over 50% in size; also: potency is read from the fitted curve at half-maximal effect
Summary of the method: (§1)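 HEK293 cells seeded with NanoLuc/prosubstrate reagent, rested 5 h at 37 C, then dosed and kept at 37 C up to 40 h. Nonlytic real-time luminescence from viable cells read at 0, 8, 16, 24, 32 and 40 h.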

[2] = qHTS RealTime-Glo MT Cell Viability Assay in HepG2 cells - 8 hour (AID 1224873); also: nearly all actives have a fitted effect of over 55% in size; also: potency is read from the fitted curve at half-maximal effect
Summary of the method: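 Real-time viability: cells seeded at 600 per well together with NanoLuc and cell-permeant prosubstrate, compounds added after 5 h incubation. Luminescence tracked at 0, 8, 16, 24, 32 and 40 h of exposure.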

[3] = A CellTox Green Cytotoxicity Assay to monitor cytotoxicity in HEK293 cells - 24 hour (AID 1224875); also: nearly all actives have a fitted effect of over 45% in size; also: potency is read from the fitted curve at half-maximal effect
Summary of the method: (§2)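 Cells (HEK293, 600/well) and dye reagent are dispensed together. After 5 h at 37 C, 23 nL compound is pinned in. Plates stay at 37 C for 40 h with fluorescence read at 0h, 8h, 16h, 24h, 32h and 40h.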

[4] = qHTS RealTime-Glo MT Cell Viability Assay in HepG2 cells - 32 hour (AID 1224877); also: nearly all actives have a fitted effect of over 55% in size; also: potency is read from the fitted curve at half-maximal effect
Summary of the method: (§3)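 HepG2 cells (600/well) were dispensed with RealTime-Glo reagents, incubated 5 h at 37 °C, then treated with compounds in DMSO for up to 40 h. Nonlytic NanoLuc luminescence reflecting viable cells was read at each stated time point.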

[5] = A CellTox Green Cytotoxicity Assay to monitor cytotoxicity in HepG2 cells - 24 hour (AID 1224878); also: nearly all actives have a fitted effect of over 45% in size; also: potency is read from the fitted curve at half-maximal effect
Summary of the method: (§4)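 Cells and non-lytic dye reagent are dispensed together (600 HepG2 cells/well) and incubated 5 h before DMSO compound transfer. Kinetic fluorescence is then recorded in the same wells during 40 h at 37 C.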

[6] = A CellTox Green Cytotoxicity Assay to monitor cytotoxicity in HepG2 cells - 40 hour (AID 1224879); also: nearly all actives have a fitted effect of over 40% in size; also: potency is read from the fitted curve at half-maximal effect
Summary of the method: as §4

[7] = qHTS RealTime-Glo MT Cell Viability Assay in HEK293 cells - 0 hour (AID 1224880); also: nearly all actives have a fitted effect of over 45% in size; also: potency is read from the fitted curve at half-maximal effect
Summary of the method: (§5)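 Real-time viability in HEK293: signal arises when living cells convert a prosubstrate for NanoLuc in the medium, so luminescence tracks viable cell number. Compound (23 nL, DMSO) added 5 h post-seeding; kinetic reads at 0–40 h, 37 C.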

[8] = A CellTox Green Cytotoxicity Assay to monitor cytotoxicity in HepG2 cells - 0 hour (AID 1224882); also: nearly all actives have a fitted effect of over 35% in size
Summary of the method: as §4

[9] = A CellTox Green Cytotoxicity Assay to monitor cytotoxicity in HepG2 cells - 32 hour (AID 1224883); also: nearly all actives have a fitted effect of over 50% in size; also: potency is read from the fitted curve at half-maximal effect
Summary of the method: as §4

[10] = A CellTox Green Cytotoxicity Assay to monitor cytotoxicity in HEK293 cells - 8 hour (AID 1224884); also: nearly all actives have a fitted effect of over 35% in size; also: potency is read from the fitted curve at half-maximal effect
Summary of the method: as §2

[11] = qHTS RealTime-Glo MT Cell Viability Assay in HepG2 cells - 16 hour (AID 1224885); also: nearly all actives have a fitted effect of over 50% in size; also: potency is read from the fitted curve at half-maximal effect
Summary of the method: as §3

[12] = qHTS RealTime-Glo MT Cell Viability Assay in HEK293 cells - 24 hour (AID 1224886); also: nearly all actives have a fitted effect of over 50% in size; also: potency is read from the fitted curve at half-maximal effect
Summary of the method: as §1

[13] = qHTS RealTime-Glo MT Cell Viability Assay in HEK293 cells - 8 hour (AID 1224887); also: nearly all actives have a fitted effect of over 50% in size; also: potency is read from the fitted curve at half-maximal effect
Summary of the method: as §5

[14] = A CellTox Green Cytotoxicity Assay to monitor cytotoxicity in HEK293 cells - 16 hour (AID 1224888); also: nearly all actives have a fitted effect of over 35% in size; also: potency is read from the fitted curve at half-maximal effect
Summary of the method: as §2

[15] = qHTS RealTime-Glo MT Cell Viability Assay in HepG2 cells - 0 hour (AID 1224889); also: nearly all actives have a fitted effect of over 50% in size; also: potency is read from the fitted curve at half-maximal effect
Summary of the method: as §3

[16] = A CellTox Green Cytotoxicity Assay to monitor cytotoxicity in HepG2 cells - 8 hour (AID 1224890); also: nearly all actives have a fitted effect of over 45% in size; also: potency is read from the fitted curve at half-maximal effect
Summary of the method: as §4

[17] = qHTS assay to identify small molecule antagonists of the estrogen receptor alpha (ER-alpha) signaling pathway using the BG1 cell line in the presence of 0.1 nM 17-beta-estradiol - cell viability counter screen (AID 1259241); also: nearly all actives have a fitted effect of over 40% in size
Summary of the method: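 VM7Luc4E2 cells (endogenous ER-alpha, 4×ERE-luciferase), hormone-starved 5 days in charcoal-stripped FBS, were treated with compounds plus 0.1 nM 17beta-estradiol for 22 hr at 37C; viability read in same wells as CellTiter-Fluor live-cell protease fluorescence.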

[18] = A CellTox Green Cytotoxicity Assay to monitor cytotoxicity in HEK293 cells - 32 hour (AID 1224881); also: nearly all actives have a fitted effect of over 40% in size; also: potency is read from the fitted curve at half-maximal effect
Summary of the method: as §2

[19] = qHTS RealTime-Glo MT Cell Viability Assay in HEK293 cells - 40 hour (AID 1224874); conditions: RealTime-Glo luminescence; max response: stronger effect = lower value; also: nearly all actives have a fitted effect of over 50% in size; also: potency is read from the fitted curve at half-maximal effect
Summary of the method: as §5

[20] = A CellTox Green Cytotoxicity Assay to monitor cytotoxicity in HepG2 cells - 16 hour (AID 1224876); also: nearly all actives have a fitted effect of over 45% in size; also: potency is read from the fitted curve at half-maximal effect
Summary of the method: as §4

Oc1ccc2[nH]cc(CCCCN3CC=C(c4ccccc4)CC3)c2c1
Potency [1]: 9.52 µM (active) | Potency [2]: inactive | Potency [3]: inactive | Potency [4]: inactive | Potency [5]: 19 µM (active) | Potency [6]: 23.9 µM (active) | Potency [7]: inactive | Potency [8]: inactive | Potency [9]: 23.9 µM (active) | Potency [10]: inactive | Potency [11]: inactive | Potency [12]: 19 µM (active) | Potency [13]: 8.49 µM (active) | Potency [14]: inactive | Potency [15]: inactive | Potency [16]: inactive | Potency [17]: inactive

CSC1=N[C@@](C)(c2ccccc2)C(=O)N1Nc1ccccc1
Potency [1]: inactive | Potency [2]: inactive | Potency [3]: inactive | Potency [6]: inactive | Potency [18]: inactive | Potency [9]: inactive | Potency [10]: inactive | Potency [11]: inactive | Potency [12]: inactive | Potency [13]: inactive | Potency [14]: inactive | Potency [15]: inactive | Potency [16]: inactive

O=S1(=O)OCC2C(CO1)C1(Cl)C(Cl)=C(Cl)C2(Cl)C1(Cl)Cl (configuration not stated)
Potency [1]: 19.5 µM (active) | Potency [19]: 21.9 µM (active) | Potency [3]: inactive | Potency [20]: inactive | Potency [5]: inactive | Potency [7]: inactive | Potency [8]: inactive | Potency [10]: inactive | Potency [12]: 19.5 µM (active) | Potency [15]: inactive | Potency [16]: inactive | Potency [17]: inactive

Cc1ccccc1OP(=O)(Oc1ccccc1C)Oc1ccccc1C
Potency [1]: inactive | Potency [2]: inactive | Potency [3]: inactive | Potency [20]: inactive | Potency [4]: inactive | Potency [5]: inactive | Potency [6]: inactive | Potency [7]: inactive | Potency [18]: inactive | Potency [8]: inactive | Potency [9]: inactive | Potency [10]: inactive | Potency [11]: inactive | Potency [14]: inactive | Potency [15]: inactive | Potency [16]: inactive | Potency [17]: inactive

CCCCCCCCCCCCCCn1cc[n+](C)c1
Potency [1]: 55 µM (active) and 24.3 µM (active) | Potency [2]: 49.1 µM (active) and inactive | Potency [19]: 2.76 µM (active) and 1.93 µM (active) | Potency [20]: 34.7 µM (active) and 43.2 µM (active) and inactive | Potency [4]: 21.9 µM (active) and 38.5 µM (active) and inactive | Potency [5]: 24.6 µM (active) and 38.5 µM (active) and inactive | Potency [6]: 19.5 µM (active) and 21.6 µM (active) and inactive | Potency [7]: inactive | Potency [18]: 34.7 µM (active) and 38.5 µM (active) and inactive | Potency [8]: inactive | Potency [9]: 21.9 µM (active) and 24.3 µM (active) and inactive | Potency [10]: 55 µM (active) and 54.4 µM (active) and inactive | Potency [11]: 39 µM (active) and 54.4 µM (active) and inactive | Potency [12]: 7.78 µM (active) and 8.62 µM (active) | Potency [16]: 39 µM (active) and 48.5 µM (active) and inactive | Potency [17]: inactive

O.O.O.O.O.O.O.O=S(=O)([O-])[O-].[Co+2]
Potency [1]: inactive | max response [19]: 0.267% (inactive) | Potency [3]: inactive | Potency [20]: inactive | Potency [4]: inactive | Potency [6]: inactive | Potency [7]: inactive | Potency [18]: inactive | Potency [9]: inactive | Potency [11]: inactive | Potency [12]: inactive | Potency [13]: inactive | Potency [14]: inactive | Potency [16]: inactive | Potency [17]: inactive

Clc1ccc(C(c2ccc(Cl)cc2)C(Cl)Cl)cc1
Potency [1]: 44.4 µM (active) and 43.6 µM (active) | Potency [2]: inactive | Potency [19]: 49.8 µM (active) and 43.6 µM (active) | Potency [20]: inactive | Potency [4]: inactive | Potency [5]: inactive | Potency [6]: inactive | Potency [7]: inactive | Potency [18]: 49 µM (active) | Potency [9]: inactive | Potency [10]: inactive | Potency [11]: inactive | Potency [12]: 44.4 µM (active) and 43.6 µM (active) | Potency [13]: 44.4 µM (active) and 38.9 µM (active) | Potency [14]: inactive | Potency [15]: inactive | Potency [16]: inactive | Potency [17]: inactive

CCN1CCC2(CC1)COc1cc3c(cc12)N(C(=O)c1ccc(-c2ccc(-c4nnc(C)o4)cc2C)cc1)CC3
Potency [1]: 18 µM (active) | Potency [19]: 11.3 µM (active) | Potency [3]: 50.7 µM (active) | Potency [20]: 50.7 µM (active) | Potency [4]: 45.2 µM (active) | Potency [6]: 45.2 µM (active) | Potency [7]: 25.4 µM (active) | Potency [8]: inactive | Potency [9]: 45.2 µM (active) | Potency [10]: 50.7 µM (active) | Potency [11]: 45.2 µM (active) | Potency [12]: 12.7 µM (active) | Potency [13]: 20.2 µM (active) | Potency [15]: 20.2 µM (active) | Potency [16]: 50.7 µM (active)

C1=CCC=C1
Potency [1]: inactive | Potency [2]: inactive | Potency [3]: inactive | Potency [20]: inactive | Potency [5]: inactive | Potency [6]: inactive | Potency [7]: inactive | Potency [18]: inactive | Potency [8]: inactive | Potency [9]: inactive | Potency [10]: inactive | Potency [13]: inactive | Potency [14]: inactive | Potency [16]: inactive | Potency [17]: inactive

Clc1ccc(C(Cl)(Cl)Cl)cc1Cl
Potency [1]: 33.9 µM (active) | Potency [19]: 33.9 µM (active) | Potency [3]: 33.9 µM (active) | Potency [20]: 47.9 µM (active) | Potency [5]: 47.9 µM (active) | Potency [6]: 47.9 µM (active) | Potency [7]: inactive | Potency [18]: 33.9 µM (active) | Potency [9]: 47.9 µM (active) | Potency [10]: 42.7 µM (active) | Potency [12]: 33.9 µM (active) | Potency [13]: 30.2 µM (active) | Potency [14]: 38.1 µM (active) | Potency [15]: inactive | Potency [16]: 47.9 µM (active) | Potency [17]: inactive

c1csc(-c2ccc(-c3cccs3)s2)c1
Potency [1]: inactive | Potency [2]: inactive | max response [19]: -2.2% (inactive) | Potency [4]: inactive | Potency [6]: inactive | Potency [7]: inactive | Potency [9]: inactive | Potency [10]: inactive | Potency [11]: inactive | Potency [12]: inactive | Potency [13]: inactive | Potency [14]: inactive | Potency [15]: inactive | Potency [16]: inactive | Potency [17]: inactive

Cc1cc(C2CC2)nc(Nc2ccccc2)n1
Potency [1]: 21.9 µM (active) | Potency [19]: 21.9 µM (active) | Potency [3]: inactive | Potency [7]: inactive | Potency [18]: inactive | Potency [8]: inactive | Potency [10]: inactive | Potency [12]: 24.5 µM (active) | Potency [13]: 21.9 µM (active) | Potency [14]: inactive | Potency [15]: inactive | Potency [17]: inactive

CN1C(=O)[C@@H](NC(=O)c2cc3ccccc3[nH]2)N=C(c2ccccc2)c2ccccc21
Potency [1]: inactive | max response [19]: 20% (inactive) | Potency [3]: inactive | Potency [20]: inactive | Potency [4]: inactive | Potency [5]: inactive | Potency [6]: inactive | Potency [7]: inactive | Potency [18]: inactive | Potency [9]: inactive | Potency [10]: inactive | Potency [12]: inactive | Potency [13]: inactive | Potency [14]: inactive | Potency [16]: inactive | Potency [17]: inactive

CC#C[C@]1(O)CC[C@H]2[C@@H]3C[C@H](C)C4=CC(=O)CC[C@]4(C)[C@H]3CC[C@@]21C
Potency [1]: inactive | Potency [2]: inactive | Potency [3]: inactive | Potency [20]: inactive | Potency [4]: inactive | Potency [5]: inactive | Potency [18]: inactive | Potency [8]: inactive | Potency [9]: inactive | Potency [10]: inactive | Potency [11]: inactive | Potency [13]: inactive | Potency [14]: inactive | Potency [15]: 2.68 µM (active) | Potency [16]: inactive
